Results as given in PubChem BioAssay (NCI).
Where “and” joins values, the source holds several entries; their conditions need not be identical. Equal values may be shown once. This is part of a sample that, as a whole, favours compounds with a hit. Of some 83,000 tested, about 20% had one in any assay.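 Each cell line was grown in a 96-well plate and treated with one concentration of compound for 48 hours. Values below 10 were considered active.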 Unmarked numbers belong to inactive results. Calls of active or inactive are those of the source.

Legend:
Experiment in all cases: NCI-60 one-dose screen, 48 h (100 = growth as untreated, 0 = no growth, -100 = all killed)
Settings in all cases: 10 µM unless noted
SK-MEL-2 melanoma = test system: SK-MEL-2 melanoma
EKVX NSCLC = test system: EKVX NSCLC
SN12C renal = test system: SN12C renal
UO-31 renal = test system: UO-31 renal
TK-10 renal = test system: TK-10 renal
ACHN renal = test system: ACHN renal
CAKI-1 renal = test system: CAKI-1 renal
A498 renal = test system: A498 renal
CCRF-CEM leukemia = test system: CCRF-CEM leukemia
MOLT-4 leukemia = test system: MOLT-4 leukemia
SR leukemia = test system: SR leukemia
RPMI-8226 leukemia = test system: RPMI-8226 leukemia
OVCAR-8 ovarian = test system: OVCAR-8 ovarian
OVCAR-5 ovarian = test system: OVCAR-5 ovarian
OVCAR-4 ovarian = test system: OVCAR-4 ovarian
SK-OV-3 ovarian = test system: SK-OV-3 ovarian
IGROV1 ovarian = test system: IGROV1 ovarian
OVCAR-3 ovarian = test system: OVCAR-3 ovarian
HS 578T breast = test system: HS 578T breast
NCI/ADR-RES ovarian = test system: NCI/ADR-RES ovarian

SMILES | growth (SK-MEL-2 melanoma) | growth (EKVX NSCLC) | growth (SN12C renal) | growth (UO-31 renal) | growth (TK-10 renal) | growth (ACHN renal) | growth (CAKI-1 renal) | growth (A498 renal) | growth (CCRF-CEM leukemia) | growth (MOLT-4 leukemia) | growth (SR leukemia) | growth (RPMI-8226 leukemia) | growth (OVCAR-8 ovarian) | growth (OVCAR-5 ovarian) | growth (OVCAR-4 ovarian) | growth (SK-OV-3 ovarian) | growth (IGROV1 ovarian) | growth (OVCAR-3 ovarian) | growth (HS 578T breast) | growth (NCI/ADR-RES ovarian)
Nc1nc(CSc2n[nH]c(N)n2)nc(Nc2ccccc2)n1 | 106% | 96.1% | 101% | 87.2% | 99.1% | 98.6% | 87.6% | 89.3% | 45.9% | 107% | 120% | 102% | 104% | 98.8% | 93.4% | 104% | 108% | 105% | 81.5% | 105%
CCCCCO/N=C\c1c2c(O)c3c(O)c(C)c4c(c3c1O)C(=O)C(C)(O/C=C\C(OC)C(C)C(OC(C)=O)C(C)C(O)C(C)C(O)C(C)/C=C\C=C(\C)C(=O)N2)O4 (stereo not given) | -37.7% (active) | 27.3% | 27.6% | 17.8% | 38% | 29.6% | 14.9% | 62.9% | 18.6% | 14.4% | 13.5% | 13.1% | 26.7% | 49.2% | 30.3% | 33.9% | 31.1% | 19.4% | 1.16% (active) | 25.2%
C=C(CN1CC=CCC1)[C@@H]1CC[C@]2(COC(C)=O)CC[C@]3(C)[C@H](CC[C@@H]4[C@@]5(C)CC[C@H](O)C(C)(C)[C@@H]5CC[C@]43C)[C@@H]12 | 104% | 109% | 97.8% | 89.4% | 113% | 99.8% | 107% | 116% | 85.4% | 92.4% | 90.4% | 84.2% | 96.1% | 132% | 92.2% | 115% | 112% | 100% | 103% | 98.3%
O=C(O)C1C2CCC1C(O)C2 (stereo not given) | 97.7% and 95.5% | 110% | 104% and 102% | 81.6% and 82% | 93.1% and 98.2% | 106% and 104% | 100% and 98.3% | 116% and 113% | 101% and 93.9% | 93.6% and 93.5% | 96.2% and 88.2% | 104% and 90.5% | 100% and 98.1% | 96.5% and 96.2% | 106% and 108% | 105% and 98.8% | 124% and 112% | 108% and 96.9% | 110% and 109% | 96.7% and 98.2%
O=C1OCC2=C1C(c1cccc(C(F)(F)F)c1)c1cc3c(cc1N2CCO)CCC3 (stereo not given) | 9.34% (active) | 40.7% | 24.9% | 35.5% | 53.9% | 23.4% | 26.9% | 1.23% (active) | 6.63% (active) | 7.83% (active) | 11.1% | 17.9% | 5.39% (active) | 36.1% | 52.3% | 5.48% (active) | 23.5% | -17.8% (active) | 28% | 17.7%
CC/C(=C(/c1ccc(O)cc1)c1ccc(OCCN2CCCCCC2)cc1)c1ccc(Cl)cc1 | 96.5% | 91.9% | 74.5% | 65.7% | 91.6% | 99.9% | 95.8% | 97.7% | 20.7% | 17% | -24% (active) | -41.6% (active) | 83.6% | 75% | 87.4% | 96.4% | 77.3% | 61% | 85.3% | 84.5%
COc1cc(NC2CCCCC2O)c2nc(-c3ccc(Cl)cc3)ccc2c1 (stereo not given) | 91.5% and 80.4% | 78.3% and 94.4% | 80.1% and 103% | 71.1% and 86.8% | 82.2% and 125% | 84.4% and 87.5% | 46.9% and 61.3% | 101% | 53.7% and 40.2% | 33.4% | -4.63% (active) | 58.3% and 34.2% | 85.5% and 90.1% | 107% and 94.6% | 75.6% and 76.7% | 101% and 105% | 97.2% and 96% | 88.1% and 112% | 85.4% and 138% | 84.5%
COc1ccc(-c2cc(-c3cccnc3)nc3sc4c(Cl)nnnc4c23)cc1OC | 98.3% | 111% | 92.9% | 76.3% | 129% | 87.4% | 101% | 88.1% | 33.6% | 49.1% | 6.41% (active) | 58% | 91.4% | 118% | 96.5% | 109% | 81.6% | 91.9% | 89.2% | 108%
O=C1/C(=C/c2ccc(-c3ccccc3C(F)(F)F)o2)SC(=S)N1CCc1ccc(O)cc1 | 70.1% | 75.3% | 66.6% | 40.1% | 83.1% | 66.3% | 33.8% | 79.1% | 11.9% | 17.5% | 14.2% | 69.8% | 57.6% | 77.4% | 44.8% | 64% | 12.5% | 43.4% | 47.7% | 43.9%
COc1cc2cc(NCc3ccncc3)nc(C)c2cc1OC | 100% | 96.3% | 97.1% | 89.8% | 83.5% | 101% | 82.3% | 72.4% | 112% | 109% | 70.9% | 106% | 91.5% | 80.7% | 94.4% | 77.6% | 113% | 107% | 83.5% | 97.2%
C=C1CC[C@@H]2[C@](C)(COC(C)=O)[C@H](OC(C)=O)CC[C@@]2(C)[C@@H]1CC(Nc1ccc(S(=O)(=O)Nc2nccs2)cc1)C1=CCOC1=O (stereo not given in full) | 28.4% | 73.4% | 15.6% | 13.5% | 55% | -46.6% (active) | 55.9% | 85% | -27.7% (active) | -4.45% (active) | -5.84% (active) | -13.3% (active) | 4.39% (active) | 7.82% (active) | 38% | 79.9% | 12.6% | -70.2% (active) | 51.9% | 9.2% (active)
COc1cc(Cl)cc(-c2nn(C(=O)NS(=O)(=O)c3ccc(Cl)cc3)cc2-c2ccncc2)c1 | 95% | 59.5% | 92.5% | 63% | 85.8% | 80.6% | 91% | 70.2% | 88% | 76.2% | 80.5% | 77.2% | 27.5% | 87.4% | 16.5% | 84.7% | 82.6% | 98.3% | 73.3% | 84.1%
COc1ccc(C(CC(=O)c2ccc3c(c2)OCO3)C(=O)O)cc1OC (stereo not given) | 114% and 87.8% | 99.9% | 98% and 102% | 113% and 83.3% | 109% and 108% | 118% and 98.7% | 91.4% and 95.3% | 104% and 106% | 96% and 97.5% | 108% and 96.1% | 116% and 90.8% | 103% and 96.1% | 107% and 106% | 118% and 99.9% | 132% and 108% | 113% and 105% | 131% and 106% | 119% and 102% | 94.8% and 121% | 106% and 98.5%
O=C1C(=C(O)c2ccccc2)C(=O)c2ccccc21 | 105% | 104% | 102% | 85.5% | 111% | 103% | 92.9% | 123% | 73.7% | 116% | 115% | 94.3% | 105% | 104% | 101% | 101% | 106% | 109% | 120% | 108%
